RORgamma inh = inhibitors of mouse ROR gamma transcriptional activity. P51450. Drosophila S2 Gal4-RORgamma UAS-luciferase reporter, 20 h. Potency, µM (highest dose often 53.6 µM), inactives show at the top dose activity change, negative = inhibition, usual class: inhibitors. 5.4% of 310,000 active. AID 2551; also: potency is read from the fitted curve at half-maximal effect; nearly all actives have a fitted effect of over 60% in size
Target sequence (P51450 whole entry, looked up, the tested form may be a part): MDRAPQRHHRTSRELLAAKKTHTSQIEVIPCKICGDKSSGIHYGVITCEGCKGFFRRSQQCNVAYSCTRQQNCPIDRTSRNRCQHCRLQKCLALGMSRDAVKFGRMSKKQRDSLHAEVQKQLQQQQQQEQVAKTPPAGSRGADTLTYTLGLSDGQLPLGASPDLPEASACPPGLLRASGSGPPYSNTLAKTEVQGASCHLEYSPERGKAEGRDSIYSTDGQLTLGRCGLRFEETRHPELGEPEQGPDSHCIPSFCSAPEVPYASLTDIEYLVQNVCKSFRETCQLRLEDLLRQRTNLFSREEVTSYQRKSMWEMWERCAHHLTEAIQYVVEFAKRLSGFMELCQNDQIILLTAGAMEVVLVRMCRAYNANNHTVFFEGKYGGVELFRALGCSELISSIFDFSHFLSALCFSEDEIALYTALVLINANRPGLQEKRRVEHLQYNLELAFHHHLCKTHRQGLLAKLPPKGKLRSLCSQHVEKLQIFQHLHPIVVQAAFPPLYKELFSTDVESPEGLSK
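A Gal4/UAS one-hybrid system in insect cells: metallothionein-promoter Gal4–ROR gamma fusion plus Photinus luciferase reporter. Copper sulfate 700 uM final, 20 hr ambient incubation, luminescent detection after 10 min with reagent.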
VP16 counter = counter-screen for ROR gamma inhibitors: Gal4-VP16 reporter | Potency, µM (series often up to 53.6 µM), for the others: at the top dose activity, negative = inhibition, actives largely listed as inhibitors | 3.5% of 310,000 active | Drosophila S2 Gal4-VP16 UAS-luciferase, luminescence, 20 h;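 also: Gal4-VP16 expression switched on by copper sulfate through the metallothionein promoter; potency is read from the fitted curve at half-maximal effect; nearly all actives have a fitted effect of over 50% in size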
LDHA inh = inhibitors of human lactate dehydrogenase A; 0.15% of 480,000 active; activity change, % (values are at about 110 or 230 µM); purified LDHA, NADH/diaphorase-resazurin fluorescence; active compounds read low; AID 1347041; in the data active = activity change below about -30%; inconclusive = mostly about -25% to -30%;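 also: plate controls were DMSO wells for no effect and wells without enzyme for full effect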
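Resorufin fluorescence (ex540/em590), read at 0 and 20 min after diaphorase/resazurin addition, reports the NADH left after a 5 min room-temperature reaction of 2 nM human LDH5 with 0.06 mM NADH and 0.2 mM pyruvate.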
DT40 TDP1 no CPT = qHTS for Inhibitors of human tyrosyl-DNA phosphodiesterase 1 (TDP1): qHTS in cells in absence of CPT; DT40 Tdp1-/- hTDP1 cells, no CPT, ATP luminescence, 48 h; Potency, µM (series often up to 46.2 µM), for the others: top-dose activity change, negative = growth inhibition, usual class: inhibitors; 15% of 420,000 active; also: potency is read from the fitted curve at half-maximal effect; nearly all actives have a fitted effect of over 55% in size
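Chicken DT40 Tdp1-/- cells complemented with human TDP1, screened without camptothecin (DMSO vehicle only), 400 cells/well. Compounds pin-transferred, cells incubated at 37 °C for at least 48 hr. Growth read as ATP-dependent luminescence (CellTiter-Glo, 30 min at RT).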
IL-1B inflam inh = inflammasome signaling inhibition, IL-1 beta readout | THP-1 LPS/ATP IL-1B secretion, AlphaLISA, 16 h; active compounds read low | activity change, % at 57.5 µM | 4.7% of 360,000 active; in the data active = activity change below about -50%; inconclusive = mostly about -30% to -49%
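THP-1 cells pretreated 1 hr with compounds (up to 57.5 uM final), then stimulated with LPS (250 ng/mL final) plus ATP (1.25 mM final); secreted IL-1B measured by AlphaLISA after 16 hr, decreased signal indicating inhibition.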
DT40 TDP1 CPT = DT40-hTDP1 cell growth loss with CPT | chicken DT40 Tdp1-/-;hTDP1 cells + 20 nM CPT, ATP luminescence, 48 h | Potency, µM (top dose mostly 46.2 µM), without a hit: top-dose activity change, negative = growth inhibition, hits mostly inhibitors | 12% of 420,000 active | AID 686979; also: potency is read from the fitted curve at half-maximal effect; nearly all actives have a fitted effect of over 55% in size
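Cell growth measured by CellTiter-Glo luminescence after a minimum 48 h, 37 C compound exposure with 20 nM CPT in Tdp1-knockout DT40 cells stably expressing hTDP1, seeded 400/well; qHTS titration format.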
* = called active by the depositor; ? = inconclusive; · = not tested or not shown; ! = not confirmed by another sample; [ ] = remark or other dose. Compounds with a hit are over-represented: about 18% of the library has one in this group of screens. Unless noted, calls follow the shape of the dose curve; as a rule, active = well fitted curve in the direction sought with a large enough effect; inconclusive = small, poorly fitted or top-dose-only effect, or another doubt; inactive = no such curve, though single readings can be large; an effect the other way counts as inactive or inconclusive. Unless noted, % is scaled to controls: 0 for no effect and ±100 for the full control effect.

SMILES	RORgamma inh	VP16 counter	LDHA inh	DT40 TDP1 no CPT	IL-1B inflam inh	DT40 TDP1 CPT
CCCCn1cnc2c1c(=O)n(CC(=O)Nc1ccc(C)c(F)c1)c(=O)n2CCCC	·	·	7	·	·	·
COC(=O)Nc1ccc(SCC(=O)c2ccccc2)cc1	23%	-12%	-8	-22%	-12	-28%
COCCNc1nc(-c2ccc(NC(=O)C(C)C)cc2)cs1	·	·	6	·	·	·
COc1ccc2cc(-c3csc(Nc4ccc(F)cc4)n3)c(=O)oc2c1	·	·	-2	·	·	·
CC(NC(=O)CN1CSCC1=O)c1cccc(Cl)c1 (stereo unspecified)	·	·	6	·	·	·
COc1ccc(C2=NN3C(C2)c2ccccc2OC3c2cccs2)cc1 (stereo unspecified)	?	?	0	-20%	-10	-17%
CC(O)CNC(=O)NCCc1ccc(S(N)(=O)=O)cc1 (stereo unspecified)	·	·	7	·	·	·
Cc1ccc(-c2cn3c(n2)sc2cc(C(=O)NCc4cccs4)ccc23)cc1	·	·	-9	21µM*	·	15µM*
Cc1ccc(-c2c[nH]c(=S)n2-c2ccccc2F)cc1	1.6µM*	5µM*	-3	23µM*	-2	?
Cc1ccc(NC(=O)C(C#N)=C2CCCCCCC2)cc1	·	·	-8	·	·	·
CCOC(=O)C1=C(C(=O)OCC)c2ccc(OC)c(OC)c2C1	·	·	3	18µM*	-3	2%
COc1ccccc1N1C(=O)N(Cc2ccc3c(c2)OCO3)c2ccccc2S1(=O)=O	·	·	8	·	·	·
CC(C)CCN(CC(=O)Nc1cccc2ncccc12)C1CC1	·	·	11	·	·	·
CCCn1nc(C(=O)NCC2CCCN2CC)c2ccccc2c1=O (stereo unspecified)	·	·	0	·	·	·
CC(C)(C)n1nnnc1C(c1cc2ccccc2o1)N1CCN(C(=O)OCc2ccccc2)CC1 (stereo unspecified)	·	·	-3	18µM*	-21	?
N#Cc1nc(-c2ccc(COc3ccccc3)o2)oc1N1CCCCC1	·	·	-14	23µM*	·	?
Cc1ccc(/C=N/NS(=O)(=O)c2ccccc2)o1	-5%	-17%	-4	-23%	14	-15%
COc1ccc(CNCC(O)(c2ccc(F)cc2)c2ccc(F)cc2)cc1OC	-8%	?	0	16µM*	?	?
O=[N+]([O-])c1ccc(/C=N\NS(=O)(=O)c2ccc(F)cc2)o1	?	14µM*	2	?	-29	15µM*
Cc1ccc(-c2cc(C(=O)Nc3ccccn3)c3ccccc3n2)cc1	·	·	-2	·	·	·
COc1cc(CNC(=O)c2ccc(Cn3nc(C)c(Cl)c3C)o2)cc(OC)c1	21%	-1%	2	8.2µM*	-12	?
CCCCCCCCCCCCCC[n+]1ccc(C)cc1	?	4µM*	·	0.38µM*	·	0.42µM*
CC(C)n1nnc2cc(C(=O)N(C)CC(=O)Nc3cccc(C#N)c3)ccc21	·	·	-2	·	·	·
COc1cc(CNCCN2CCOCC2)ccc1OCc1cccc(Cl)c1	-8%	13%	-4	16µM*	?	?
Cc1csc(NC(=O)c2nn(C(C)C)c(=O)c3ccccc23)n1	·	·	-4	·	·	·
SMILES	RORgamma inh	VP16 counter	LDHA inh	DT40 TDP1 no CPT	IL-1B inflam inh	DT40 TDP1 CPT
CC(C)N1CCc2c(sc(NC(=O)c3ccco3)c2-c2nc3ccccc3s2)C1	·	·	13	·	·	·
CN(C)S(=O)(=O)N(CC(=O)N1CCN(c2cccc(Cl)c2)CC1)c1ccc(F)cc1	·	·	7	·	·	·
CCN1CCN(Cc2ccc(NC(=O)c3ccc(C)c(NC(=O)c4cc(-c5ccc(Br)cc5)n[nH]4)c3)cc2C(F)(F)F)CC1	?	?	-7	?	-58*	?
COc1c(Br)cc(Br)cc1/C=C1/C(=O)N=C(N)N1C	1%	3%	-9	-18%	-54*	-2%
O=C(NC(=S)Nc1ccccc1O)c1ccc(-c2ccc(Cl)cc2)o1	3.2µM*	7.9µM*	0	16µM*	-1	23µM*
CCOc1cc(/C=N/NC(N)=S)cc(Br)c1OCc1ccccc1C	0.79µM*	2.5µM*	-6	16µM*	68	5.8µM*
COC(=O)CNC(=O)CSc1nc2sc(-c3ccccc3)cc2c(=O)n1-c1ccccc1	·	·	-6	-27%	-66*	?
CC(=O)Nc1ccc2oc(-c3ccc(C)cc3)cc(=O)c2c1	·	·	-14	·	·	·
COc1ccc2ncc3c(-c4ccc(C)c(C)c4)nn(CC(=O)Nc4ccccc4)c3c2c1	·	·	0	18µM*	·	15µM*
COc1ccccc1-n1c(-c2ccccc2)c[n+]2c1CCc1ccccc1-2	?	8.9µM*	-7	0.013µM*	-99*!	0.33µM*
COc1ccc2oc(=Nc3cc(F)ccc3F)c(C(N)=O)cc2c1	40%	-10%	-3	4.6µM*	-4	4.1µM*
COC(=O)CNC(=O)CSc1nc2sccc2c(=O)n1-c1ccccc1	19%	4%	-13	6%	1	5%
Cc1cc(C(=O)CSc2nnnn2-c2ccc(O)cc2)c(C)n1Cc1ccc2c(c1)OCO2	8%	?	-1	?	-8	?
Cc1c(C(=O)OCCOc2ccc(Cl)cc2Cl)sc(=S)n1C	·	·	7	·	·	·
COCCn1c(C)cc(/C=C2/SC(=O)N(C(C)C(=O)OC)C2=O)c1C (stereo unspecified)	14%	-25%	4	26µM*	-2	?
Cc1cc(C)c(C#N)c(Sc2ccc3c(c2)OCCCO3)n1	·	·	-2	·	·	·
S=C(NCCc1ccc(Cl)cc1Cl)NCc1ccccc1	·	·	-1	·	·	·
COc1ccc(C(=O)N=c2nc(-c3ccccc3)n(-c3ccccc3)s2)cc1	·	·	-1	?	·	13µM*
Cc1ccc(NC(=O)c2cc3c(s2)CCC3)cc1	·	·	-1	·	·	·
CC(=O)N1c2ccccc2C(C)(c2ccc(C)cc2)CC1(C)C (stereo unspecified)	·	·	-2	·	·	·
CC(C)[C@H](N)c1nnc(SCC(=O)c2ccc(Cl)cc2)o1	0%	8%	3	13µM*	-10	12µM*
CC1=C(C(=O)Nc2ccc(C(=O)NCc3ccc(OC(C)C)cc3)c(Cl)c2)SCCO1	·	·	7	·	·	·
O=[N+]([O-])c1ccccc1S(=O)(=O)N1CCN(c2nc(-c3cccs3)nc3ccccc23)CC1	·	·	-4	?	·	?
CN(CC(=O)N(C)c1c(N)n(Cc2ccccc2)c(=O)[nH]c1=O)Cc1cccc2ccccc12	·	·	-2	·	·	·
CC1(C(=O)NCC2CC2)Cc2c(-c3ccc4c(c3)OCO4)ccnc2O1 (stereo unspecified)	·	·	-7	5.2µM*	46	4.6µM*
CCCCCn1c(=S)[nH]c2cc(C(=O)N3CCCC3)ccc2c1=O	3.2µM*	14%	-1	-10%	28	2%

Source: PubChem BioAssay (National Center for Advancing Translational Sciences (NCATS))
